{"source": "PubChem BioAssay (NCATS)", "note": "Results filed as inconclusive are left out. Activity calls are given as the source filed them. The call rests on the fitted dose curve; in most records, active means well fitted inhibition curve with a large enough effect; inconclusive means small, poorly fitted or top-dose-only effect; inactive means flat fitted curve, though single readings scatter. Numbered stars: 1 amine (or outer) side, 2 acyl side, 3 side chain; on linkers, the order of the positions; unused ones are H or OH. Bridge positions count the residues as written; N and C are the ends. Square brackets hold non-standard residues; d marks the D form. Peptide text beside a SMILES is read from it. I, II: the chains in the order shown. Actinocin(9to1) = Cc1c2oc3c(C)ccc(C(=O)[*:1])c3nc-2c(C(=O)[*:2])c(N)c1=O; NMeV = CN[C@H](C(=O)O)C(C)C; Sar = CNCC(=O)O"}
{"system": "MCC-26", "assay": "qHTS assay to identify novel small-molecules to repurpose for Merkel cell carcinoma treatment (AID 1296009); further: nearly all actives have a fitted effect of over 60% in size; further: potency means the concentration at half of the fitted maximal effect; on activity change, negative = cytotoxicity: on the % scale 0 is the no-effect control and ±100 the full control effect", "details": "MCC and control cell lines, CellTiter-Glo viability, 72 h; series mostly up to 46 µM; activity change, negative = cytotoxicity: at the top concentration", "source_text": "MCC is a rare and aggressive neuroendocrine skin cancer with limited treatment options. Approximately 80% of MCCs have the Merkel cell polyomavirus (MCPyV) DNA integrated into the host genome (virus-positive: VP-MCC) and viral oncogenes drive oncogenesis. The remaining MCCs are virus-negative (VN-MCC) and are caused by UV mutagenesis. To identify novel treatments for VP-MCC and/or VN-MCC we screened three VP-MCC cell lines (WAGA, MKL-1, MKL-2), three VN-MCC cell lines (MCC-13, MCC-26, UISO), and four immortalized, non-transformed control cell lines (HaCaT, HEK293T, CRL7250, NIH-3T3) against ~2,400 compounds in the NCGC Pharmaceutical Collection (NPC) and ~1,900 compounds in the Mechanism Interrogation PlatE (MiPE). Using cell viability as a readout (CellTiter-Glo assay) we found both overlapping and distinct drugs that can be repurposed for the treatment of VP-MCC and VN-MCC.\nA high-throughput screen was conducted in 1536-well white flat bottom plates (Corning) on a Kalypsys robotic system. Cell lines WAGA, MKL-1, MKL-2, MCC-13, MCC-26, UISO, HaCaT, HEK293T, CRL7250, and NIH-3T3 were screened against 2 small molecule annotated drug libraries NPC and MIPE in dose response (8 and 11 pt. respectively) measuring cell viability after 72 hours of incubation. […] A 1,536 pintool (Kalypsys) was used to transfer 23 nL of compound in DMSO to the 1,536-well assay plates. After 72 hr incubation at 37 degree celsius, 2.5 uL of CellTiter-Glo (Promega) was dispensed into each well using a BiorapTR. Plates were incubated at room temperature for 10 min, transferred to a ViewLux (PerkinElmer) and the luminescence was recorded using an exposure time of 2 seconds. Relative luminescence units (RLUs) were normalized to in-plate controls (no cells as a positive (cytotoxicity) control, DMSO as negative control) and the normalized data was processed using NCATS in-house software."}
{"smiles": "C[C@@H]1C[C@H]2[C@@H]3C[C@H](F)C4=CC(=O)C(Cl)=C[C@]4(C)[C@@]3(F)[C@@H](O)C[C@]2(C)[C@@]1(O)C(=O)CO", "activity change, negative = cytotoxicity": "-2.81% (inactive)"}
{"smiles": "CC(=O)Oc1ccc(C(c2ccc(OC(C)=O)cc2)c2ccccn2)cc1", "activity change, negative = cytotoxicity": "-2.05% (inactive)"}
{"smiles": "C[C@@H]1CN(CCCn2c3ccccc3c3ccccc32)C[C@H](C)N1", "activity change, negative = cytotoxicity": "-23.4% (inactive)"}
{"smiles": "O=C(Nc1ccc(Oc2ccc(Cl)cc2)c(Cl)c1)c1cc(I)cc(I)c1O", "activity change, negative = cytotoxicity": "4.46% (inactive)"}
{"smiles": "O=C(O)CNC(=O)c1ccccc1", "activity change, negative = cytotoxicity": "2.77% (inactive)"}
{"smiles": "CN1CCC[C@@H]1c1cccnc1", "activity change, negative = cytotoxicity": "-11.2% (inactive)"}
{"smiles": "OC(CCN1CCCCC1)(c1ccccc1)c1ccccc1", "activity change, negative = cytotoxicity": "-13.3% (inactive)"}
{"smiles": "CCCCCCc1ccc(O)cc1O", "activity change, negative = cytotoxicity": "-6.97% (inactive)"}
{"smiles": "CC(C)(C(=O)c1cccnc1)c1cccnc1", "activity change, negative = cytotoxicity": "3.91% (inactive)"}
{"smiles": "Cc1c2oc3c(C)ccc(C(=O)N[C@@H]4C(=O)N[C@H](C(C)C)C(=O)N5CCC[C@H]5C(=O)N(C)CC(=O)N(C)[C@@H](C(C)C)C(=O)O[C@@H]4C)c3nc-2c(C(=O)N[C@@H]2C(=O)N[C@H](C(C)C)C(=O)N3CCC[C@H]3C(=O)N(C)CC(=O)N(C)[C@@H](C(C)C)C(=O)O[C@@H]2C)c(N)c1=O", "note": "(I: T[dV]P[Sar][NMeV] / II: T[dV]P[Sar][NMeV]; ester I:1-I:C, II:1-II:C; linker I:N-II:N via Actinocin(9to1))", "Potency": "21.1 nM (active)"}
{"smiles": "CC(C)COC(=O)c1ccc(N)cc1", "activity change, negative = cytotoxicity": "6.31% (inactive)"}
{"smiles": "COc1cccc2c1C(=O)c1c(O)c3c(c(O)c1C2=O)C[C@@](O)(C(C)=O)C[C@@H]3O[C@H]1C[C@H](N)[C@H](O)[C@H](C)O1", "Potency": "944 nM (active)"}
{"smiles": "Cc1ccc(C(=O)C(C)CN2CCCCC2)cc1", "note": "(stereo not given)", "activity change, negative = cytotoxicity": "0.659% (inactive)"}
{"smiles": "COc1cc(OC)cc(OC)c1", "activity change, negative = cytotoxicity": "5.73% (inactive)"}
{"smiles": "NC[C@H]1O[C@H](O[C@H]2[C@H](O)[C@@H](O[C@H]3O[C@H](CO)[C@@H](O)[C@H](N)[C@H]3O)[C@H](N)C[C@@H]2N)[C@H](N)[C@@H](O)[C@@H]1O", "activity change, negative = cytotoxicity": "6.34% [at 16.1 µM] (inactive)"}
{"smiles": "CO/N=C1\\CN(c2nc3c(cc2F)c(=O)c(C(=O)O)cn3C2CC2)CC1CN", "note": "(stereo not given)", "activity change, negative = cytotoxicity": "2.91% (inactive)"}
{"smiles": "Cc1nc2n(c(=O)c1CCN1CCC(c3noc4cc(F)ccc34)CC1)CCC[C@H]2O", "activity change, negative = cytotoxicity": "6.64% [at 16.1 µM] (inactive)"}
{"smiles": "CN1CCCC(CC2c3ccccc3Sc3ccccc32)C1", "note": "(stereo not given)", "activity change, negative = cytotoxicity": "-6.22% (inactive)"}
{"smiles": "CC(=O)O[C@]1(C(C)=O)CC[C@H]2[C@@H]3C[C@H](C)C4=CC(=O)CC[C@]4(C)[C@H]3CC[C@@]21C", "activity change, negative = cytotoxicity": "-14.4% (inactive)"}
{"smiles": "O=C1OCCN1/N=C/c1ccc([N+](=O)[O-])o1", "activity change, negative = cytotoxicity": "7.6% (inactive)"}
{"smiles": "Oc1ccc(O)cc1", "activity change, negative = cytotoxicity": "5.2% (inactive)"}
{"smiles": "C/C=C(/C(=C/C)c1ccc(O)cc1)c1ccc(O)cc1", "activity change, negative = cytotoxicity": "-9.48% (inactive)"}
{"smiles": "COc1ccc(C2C(=O)c3ccccc3C2=O)cc1", "activity change, negative = cytotoxicity": "10.1% (inactive)"}
{"smiles": "Cc1cccn2c(=O)c(-c3nnn[nH]3)cnc12", "activity change, negative = cytotoxicity": "-8.57% [at 16.1 µM] (inactive)"}
{"smiles": "C#C[C@]1(O)CC[C@H]2[C@@H]3CCc4cc(OC5CCCC5)ccc4[C@H]3CC[C@@]21C", "activity change, negative = cytotoxicity": "0.658% (inactive)"}
{"smiles": "CN=C(NC#N)NCCSCc1csc(N=C(N)N)n1", "activity change, negative = cytotoxicity": "5.43% (inactive)"}
{"smiles": "C[C@]12CCC(=O)C=C1CC[C@H]1[C@@H]3CC[C@](O)(C(=O)CO)[C@@]3(C)C[C@H](O)[C@@]12F", "activity change, negative = cytotoxicity": "-11.7% (inactive)"}
{"smiles": "C=CCc1ccc(O)c(OC)c1", "activity change, negative = cytotoxicity": "12.1% (inactive)"}
{"smiles": "C[C@H]1[C@H](NC(=O)/C(=N/OC(C)(C)C(=O)O)c2csc(N)n2)C(=O)N1S(=O)(=O)O", "note": "(stereo in doubt)", "activity change, negative = cytotoxicity": "10.3% (inactive)"}
{"smiles": "CCN(CC)C(=O)N1CCN(C)CC1", "activity change, negative = cytotoxicity": "-2.32% (inactive)"}
{"smiles": "C[C@H]1C[C@H]2[C@@H]3CCC4=CC(=O)C=C[C@]4(C)[C@@]3(Cl)[C@@H](O)C[C@]2(C)[C@@]1(O)C(=O)CO", "activity change, negative = cytotoxicity": "-3.54% (inactive)"}
{"smiles": "NCCCC[C@H](N[C@@H](CCc1ccccc1)C(=O)O)C(=O)N1CCC[C@H]1C(=O)O", "activity change, negative = cytotoxicity": "3.04% (inactive)"}
{"smiles": "CC(=O)OCC(=O)NCCCOc1cccc(CN2CCCCC2)c1", "activity change, negative = cytotoxicity": "-1.69% (inactive)"}
{"smiles": "Cc1ccccc1C(=O)Nc1ccc(C(=O)N2CCCC(N(C)C)c3ccccc32)cc1", "note": "(stereo not given)", "activity change, negative = cytotoxicity": "-3.63% (inactive)"}
{"smiles": "Cc1c(C)n(CCN(C)C)c2ccc(C(=O)OCCN(C)C)cc12", "activity change, negative = cytotoxicity": "8.05% (inactive)"}
{"smiles": "CNC(=O)CN(CCN(CCN(CC(=O)[O-])CC(=O)NC)CC(=O)[O-])CC(=O)[O-].O.[Gd+3]", "activity change, negative = cytotoxicity": "14.1% (inactive)"}
{"smiles": "CNCC[C@@H](Oc1ccccc1C)c1ccccc1", "activity change, negative = cytotoxicity": "-12.3% (inactive)"}
{"smiles": "CCN1CCC[C@H]1CNC(=O)c1c(OC)ccc(Br)c1OC", "activity change, negative = cytotoxicity": "-3.95% (inactive)"}
{"smiles": "CC(=O)Oc1ccc2c(c1)CC[C@@H]1[C@@H]2CC[C@]2(C)[C@@H](O)CC[C@@H]12", "activity change, negative = cytotoxicity": "-11.7% (inactive)"}
{"smiles": "O=C1[C@H]2CCCC[C@H]2C(=O)N1CCCCN1CCN(c2nsc3ccccc23)CC1", "activity change, negative = cytotoxicity": "1.8% (inactive)"}
